# Most compounds without a hit are left out; they make up all but 1.8% or so of the library.
# MazF activator – increases E. coli MazEF RNase cleavage of RNA. actives 0.32% (n = 350,000). FAM/BHQ RNA-DNA oligo cleavage fluorescence, 5 h. activation, % at 20 µM. P0AE70. AID 504720; in the data active = activation above about 50%
# Y pestis TopoI – blocks Yersinia pestis topoisomerase I activity; actives 0.064% (n = 360,000); AID 504884; Y. pestis Topo-I cleavage product accumulation, plate reader; activity, % at 10 µM; in the data active = activity above about 50%, passing the limit was not always enough
# PrPC TRFRET – inhibitors of human cell surface prion protein PrPC; actives 0.43% (n = 370,000); inhibition, % at 13.8 µM; TR-FRET read-out; P04156; in the data active = inhibition above about 24%; note: 0% = median of the test wells and 100% = reference compound wells
# CCHF vOTU inh – CCHFV vOTU protease inhibition | Pep-AMC fluorescence | inhibition, % at 11.5 µM | actives 0.55% (n = 370,000); in the data active = inhibition above about 30%; note: 0% = vehicle wells with enzyme and 100% = no enzyme wells
# BH1578 lux ind – inducers of Vibrio cholerae quorum light production without autoinducers; V. cholerae BH1578 lux reporter, luminescence, 6 h; activation, % at 18.7 µM; actives 0.16% (n = 350,000); AID 588436; in the data active = activation mostly above about 9.7%, no sharp cut-off
# VHR inh abs – DUSP3 (human) phosphatase inhibition | P51452 | inhibition, % at 13.3 µM | actives 0.52% (n = 290,000) | recombinant VHR phosphatase, pNPP absorbance | AID 1654; in the data active = inhibition above about 50%
# PrPC TRFRET cf – confirmation of inhibitors of cell surface human prion protein; shares compounds with PrPC TRFRET; cell surface PrPC level, TR-FRET; inhibition, % at 13.8 µM; actives 65% (n = 1,500); AID 743200; in the data active = inhibition above about 25%
# LD9 cytotox – counter-screen for PrPc inhibitors: cytotoxicity in LD9 cells; inhibition, % at 13.8 µM; luminescence viability; actives 29% (n = 1,500); shares compounds with PrPC TRFRET; in the data active = inhibition above about 9.5%
# * hit, by the source's call; i = inactive; · = no result given.
SMILES,MazF activator,Y pestis TopoI,PrPC TRFRET,CCHF vOTU inh,BH1578 lux ind,VHR inh abs,PrPC TRFRET cf,LD9 cytotox
COc1cc(/C=C2/C(=O)CNC2=O)ccc1O,-102,2,-1,16,2,21,·,·
Cc1ccc(Cl)cc1NC(=O)CCNC(=O)N1CC(=O)Nc2ccccc21,5,-1,7,9,0,-15,·,·
CC(C)(C)c1ccc(OCCC(=O)Nc2cccc(S(=O)(=O)N3CCOCC3)c2)cc1,1,15,25*,16,i,21,16,-2
COc1ccccc1-c1n[nH]c(=S)o1,-3,12,48*,22,i,10,48*,-1
CN(C)S(=O)(=O)Oc1cccc(C(=O)Nc2cccc(Cl)c2)c1,1,-3,24*,2,2,8,22,20*
CCN(CC)C(=O)Oc1ccc2c(c1)O/C(=C\c1ccco1)C2=O,0,20,-7,1,0,20,·,·
CCOC(=O)C(C)Sc1nc(-c2cccs2)ccc1C#N (centres undefined),4,20,28*,-20,i,10,43*,-4
CSCCCNC(=O)Cn1nc(Cc2ccncc2)c2ccccc2c1=O,·,·,-10,-3,·,·,·,·
COCCN(CCOC)C(=O)CC(=O)N(CCOC)CCOC,5,3,28*,2,i,0,7,-1
CCCCOCCCNc1ncnc2c1[nH]c1ccccc12,-4,18,31*,-3,i,-2,24*,17*
COc1ccc(/[N+]([O-])=C/c2ccco2)cc1,3,6,3,-1,-1,·,·,·
CCCCNC(=O)C[C@H]1C[C@@]2(C(=O)OC)C(=C[C@H](COCc3ccccc3)O[C@@H]2C)N(Cc2cccc3ccccc23)C1=O,·,·,0,4,·,·,·,·
CS(=O)(=O)c1cccc(C(=O)Nc2cccc(-c3nc4ccccc4[nH]3)c2)c1,5,-2,129*,15,-1,34,-4,20*
Cc1cc2cc(CNC(=O)c3ccc(S(=O)(=O)N4CCCC4)cc3)ccc2n1C,-11,19,37*,3,i,7,68*,3
CC1=C(C(=O)Nc2ccccc2C(=O)NC2CCCCC2)SCCO1,0,2,3,0,0,25,·,·
CCn1c(Cl)c(C=O)s/c1=N\S(=O)(=O)c1ccccc1,5,1,53*,9,0,-30,102*,94*
CCOc1ccccc1NC(=O)CNC(=O)CNC(=O)Cc1ccccc1,0,-2,-12,13,-1,-2,·,·
CN(C)S(=O)(=O)c1cccc(-c2nn(-c3ccccc3)cc2/C=C(/C#N)C(=O)NCc2ccco2)c1,-75,4,29*,-4,0,37,10,-2
CN(c1ccccc1)S(=O)(=O)c1ccc(NC(=O)c2nc(S(C)(=O)=O)ncc2Cl)cc1,7,9,41*,-5,0,-24,93*,98*
CCCCCCC1C(C#N)=C(N)OC2=C1C(=O)CC(C)(C)C2 (centres undefined),7,5,-5,4,0,18,·,·
CC(=O)Nc1ccc(S(=O)(=O)Nc2cccc(-c3ccc4nncn4n3)c2)cc1,4,1,-7,-12,0,6,·,·
Cc1ccccc1C(=O)NNc1ccc(-c2csnn2)cc1,-1,-5,25*,7,-1,32,14,7
Cc1cc(Br)cn2c(Cc3cccc(Cl)c3)c(-c3ccco3)nc12,·,·,37*,4,·,·,56*,-1
COc1cccc2c(=O)c(C(=O)NCCc3ccccc3)c[nH]c12,4,6,25*,-21,i,·,12,-4
CC[C@@H]1CCC[C@@H](O)[C@@H](C)C(=O)O[C@H](C)[C@@H](C)C/C=C(C)/C(OC)=C\C(=O)N(C)C([C@@H](C)CC)C(=O)N(C)[C@@H](C(C)C)C(=O)N(C)[C@@H](COC)C(=O)N2CCC[C@H]2C(=O)N(C)[C@@H](C(C)C)C(=O)N2CCC[C@H]2C(=O)O1 (some centres undefined),·,·,41*,16,·,·,51*,16*
SMILES,MazF activator,Y pestis TopoI,PrPC TRFRET,CCHF vOTU inh,BH1578 lux ind,VHR inh abs,PrPC TRFRET cf,LD9 cytotox
COc1cc(/C=C/CN2CCC(Oc3ccc(C(=O)N4CCCC4)cc3)CC2)ccc1O,8,29,-10,-5,-1,-17,·,·
COc1ccc(CNC(=O)CNC(=O)N2CC(=O)Nc3ccccc32)cc1,1,7,-1,10,i,6,·,·
COc1ccc(CCN2CCCC(CN(C)Cc3cc(OC)ccc3OC)C2)cc1 (centres undefined),-9,9,-4,-4,0,-2,·,·
CN1CCN(S(=O)(=O)c2cccc(C(=O)Nc3cc(C(N)=O)cc(C(N)=O)c3)c2)CC1,9,-5,30*,-15,0,19,25*,4
COCCCNC(=O)CSc1nc2cc(S(=O)(=O)N3CCCCC3)ccc2o1,7,0,6,-6,i,·,·,·
COC(=O)[C@]12C[C@H](CC(=O)NCc3ccccc3)C(=O)N(Cc3ccco3)C1=C[C@H](C(C)C)O[C@@H]2C1CC1,·,·,-4,11,·,·,·,·
CC(C)N(Cc1nnc(-c2ccccc2Cl)o1)C(=O)COc1cccc(Cl)c1,6,24,-9,7,i,·,·,·
CCCN(c1ccc(OCC)cc1)S(=O)(=O)c1ccc2c(c1)NC(=O)CO2,4,5,55*,-6,0,6,56*,-2
CCOc1ccc(Nc2nc(NCC3CCCO3)c3ccccc3n2)cc1 (centres undefined),36,8,34*,10,-1,-5,30*,32*
Cc1nc(SCC(=O)NNC(=O)c2ccc(F)cc2)c2ccccc2n1,9,-8,82*,-1,-1,·,100*,-6
Cn1nc(C(F)(F)F)c(/C=N/OC(=O)c2ccccc2Cl)c1SCc1ccccc1Cl,-3,35,70*,9,6,-7,82*,-3
C[C@@H]1C[C@@H]([C@H](O)CC2CC(=O)NC(=O)C2)C(=O)[C@@H](C)C1,6,-2,82*,0,0,·,86*,33*
OCCCNC(=S)Nc1ccc(Br)cc1Cl,-12,-3,3,1,i,29,·,·
O=C(NCCOc1ccccc1)c1ccccc1Cl,13,3,4,13,-7,14,·,·
Cc1cc(Oc2ccc([N+](=O)[O-])cc2)nc(N2CCOCC2)n1,-3,-4,3,17,0,3,·,·
O=C(OCc1ccccc1)N1CCC2CC1c1cc(Cl)ccc12 (centres undefined),-26,-7,1,-8,i,·,·,·
CC[C@H](C)[C@@H]1OC(=O)[C@H](C(C)C)N(C)C(=O)[C@H](C(C)C)NC(=O)[C@@H](C)[C@@H](CCCC#CBr)OC(=O)[C@H](C(C)C)N(C)C(=O)C2CCCN2C1=O (some centres undefined),·,·,6,·,·,·,·,·
CC(=O)c1cccc(NC(=O)N2CCCC2C(=O)Nc2cccc(C)c2)c1 (centres undefined),6,-5,-3,3,-1,2,·,·
